# D1 antag = Antagonist of Human D 1 Dopamine Receptor: qHTS. D(1A) dopamine receptor (Homo sapiens), P21728. HEK293 TREx D1 cells, calcium flux, dopamine EC80; hits give low values. activity change, negative = inhibition, % at 10 µM. actives 3.2% (n = 360,000). AID 504652, 2011; in the data active = activity change below about -30%; note: % is set by controls: 0 for no effect and ±100 for the full control effect
#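 Inducible Hek293 Trex D1 cells (tetracycline, overnight, 30 C). Calcium dye 30–90 min RT. Antagonist mode: EC80 dopamine added after 180 s compound read.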
# D1 agonist = Allosteric Agonists of the Human D1 Dopamine Receptor: qHTS. actives 1% (n = 360,000). HEK293 T-REx D1 cells, calcium flux, agonist mode. activation, % at 2 µM; in the data active = activation above about 30%; note: 0% is about no effect
#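 Inducible HEK293 T-REx D1 cells, force-coupled to calcium signalling, were plated at 4000 cells/well with tetracycline and held overnight at 30 C. After no-wash calcium dye loading, compound-evoked calcium rise over 180 s flagged agonists.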
# D1 potentiator = Potentiators of Human D1 Dopamine Receptor: qHTS | HEK293 TREx D1 cells, calcium flux, dopamine EC20 potentiation | potentiation, % at 10 µM | actives 0.036% (n = 360,000) | AID 504651, 2011; in the data active = potentiation above about 30%; note: 0% is about no effect
# D3 ag = qHTS of D3 Dopamine Receptor Agonist: qHTS; D(3) dopamine receptor (Homo sapiens), P35462; D3R DiscoveRx beta-arrestin cells, luminescence, 90 min; max activation, %; actives 0.58% (n = 410,000); in the data active = max activation above about 30%; note: 0% is about no effect
# Target sequence (P35462 whole entry, looked up): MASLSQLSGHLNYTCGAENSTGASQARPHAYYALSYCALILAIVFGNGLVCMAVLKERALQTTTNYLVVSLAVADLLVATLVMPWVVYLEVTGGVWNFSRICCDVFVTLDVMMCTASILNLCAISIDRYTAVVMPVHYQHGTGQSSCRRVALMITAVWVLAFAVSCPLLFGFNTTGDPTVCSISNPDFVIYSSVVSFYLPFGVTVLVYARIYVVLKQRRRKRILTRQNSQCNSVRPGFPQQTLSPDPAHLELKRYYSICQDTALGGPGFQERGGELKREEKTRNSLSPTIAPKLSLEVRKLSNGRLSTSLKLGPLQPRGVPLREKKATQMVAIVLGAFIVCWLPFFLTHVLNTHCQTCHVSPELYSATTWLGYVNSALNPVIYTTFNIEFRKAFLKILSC
#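 Agonist-mode cell screen: cells plated at 1500/well and incubated overnight at 37 °C, then exposed to library compounds for 90 min at 37 °C. Detection reagent was added for 30–60 min at room temperature, and luminescence was read.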
# ERG-DNA inh = qHTS for Small Molecule Inhibitors of the ERG Ets/DNA interaction; fluorescence polarization, His-ERG Ets domain / labelled DNA; actives 0.028% (n = 370,000); AID 624246, 2012; Transcriptional regulator ERG (Homo sapiens), P11308; Potency, µM (highest dose often 76.9 µM), for inactives: top-dose FP activity, negative = inhibition, actives largely listed as inhibitors; active = well fitted inhibition curve with a large enough effect in the polarisation, with a control signal flat; inconclusive = small, poorly fitted or top-dose-only effect, or effect the other way, or a change in a side signal; inactive = no such curve, though single readings can be large or run the other way; the % refers to the polarisation;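 note: polarization taken with two DNA probes labelled with fluorescein and Texas red; potency is the fitted concentration of half-maximal effect; % of control where 0% means no effect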
#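 His-tagged ERG Ets domain (1 uM in the protein solution; 300mM KCl, 50mM Tris-HCl, 1mM EDTA, 1mM DTT, pH 7.5) received compound, then a probe mix of 5 nM fluorescein-DNA and 100nM Texas-615-DNA. Fluorescence polarization was read for both dyes.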
# D3 antag = qHTS of D3 Dopamine Receptor Antagonist: qHTS. actives 2.5% (n = 360,000). max response, negative = inhibition, %. AID 652054, 2013. D3R cells, DiscoveRx beta-arrestin luminescence, antagonist mode; hits give low values; in the data active = max response below about -50%; inconclusive = no clear call, values can overlap the other calls; note: % is set by controls: 0 for no effect and ±100 for the full control effect
#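 Cells plated overnight at 1500 cells/well, then exposed to library compounds with dopamine controls for 90 minutes at 37 degrees C. DiscoveRx reagent added for 30–60 minutes at room temperature; luminescence read, quantitative HTS format.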
# Numbers without * were called inactive; ? = inconclusive; · = not tested or not shown; ! = not confirmed by another sample. Shown are actives, neighbours in structure and some others; about 6.1% of the full set was active somewhere.
SMILES,D1 antag,D1 agonist,D1 potentiator,D3 ag,ERG-DNA inh,D3 antag
COc1ccccc1N1CCN(CCCNC(=O)Cn2ncc3c([nH]c4ccccc43)c2=O)CC1,-30,0,-13,-22,-11%,-108*
Cn1nc(C(=O)NCc2ccccc2Cl)c2c1-c1ccccc1S(=O)(=O)C2,-31*!,3,1,3,14%,3
CCOC(=O)Cc1csc(NC(=O)c2cccs2)n1,-17,11,-4,-9,-2%,-16
COc1cc(NC(=O)CC(C)S(=O)(=O)c2cc3c(cc2C)NC(=O)CO3)cc(OC)c1OC (stereo not given),4,0,-10,-1,5%,-12
O=C(/C=C/c1ccc2c(c1)OCO2)Nc1cc(S(=O)(=O)N2CCOCC2)ccc1N1CCOCC1,-47*,2,-4,0,1%,-13
O=C1c2ccccc2C(=O)N1CC1CCCO1 (stereo not given),2,0,8,-6,-4%,-13
CCCc1ccccc1OCCNS(=O)(=O)c1cc2c(cc1C)OCC(=O)N2,-5,3,-9,42*,0%,4
CC(=O)c1cccc(NC(=O)CN(C)Cc2ccc(OC(F)F)cc2)c1,-35*,8,-4,-29,12%,-22
Cc1ccc(-n2c(O)c(/C=N/n3cnnc3)c3ccccc3c2=O)cc1,10,2,0,7,4%,-109*!
Cc1sc(NC(=O)C2CCCCC2C(=O)O)c(C(N)=O)c1C (stereo not given),-37*,1,-1,-14,0%,-6
CC(=O)Nc1ccc(S(=O)(=O)N/N=C/c2ccc(C)s2)cc1,0,1,-2,0,-1%,-6
COc1cccc(/C=N/NC(=O)CNC(=O)COc2ccccc2)c1O,9,2,-11,25,-4%,5
CCN(CC)CCSc1nnc2c3cc(F)ccc3n(Cc3ccccc3)c2n1,-1,1,3,-20,0%,?
COc1ccc(P(=O)(COc2ccc([N+](=O)[O-])cc2)c2ccc(OC)cc2)cc1,-19,14,-4,2,4%,0
CCOC(=O)Nc1ccc2nc(N3CCCCCC3)sc2c1,-12,6,-8,-2,9%,-9
Cc1ccc(S(=O)(=O)N2CCC(NC(=O)c3cccc(F)c3)CC2)cc1,1,0,-3,0,6%,-2
CCOC(=O)c1cc(C#N)c(SC)nc1-c1ccccc1,-44*,9,-3,0,7%,-6
CS(=O)(=O)c1nc(-c2ccc(F)cc2)cc(C(F)(F)F)n1,2,1,-1,-15,-9%,-79*
CN1CCN(CCCC(=O)c2ccc(C3CCCC3)cc2)CC1,-30,17,-4,-42,1%,-55*
COc1cc(OC)cc(C(=O)NC(=S)NNC(=O)Cc2cccs2)c1,12,0,-3,2,14%,20
Cc1ccccc1C(=O)Nc1ccc(C(=O)NNC(=O)CCCOc2ccc(Cl)cc2Cl)cc1,-39*,3,-4,-11,6%,-27
O=C(O/N=C1/CCCc2occc21)c1ccccc1,17,1,-3,0,-9%,-4
COc1ccccc1NC(=O)c1nc(S(=O)(=O)Cc2ccccc2)ncc1Cl,-38*,4,-8,-32,11%,-89*
COc1ccccc1C(=O)NCCN1CCC(n2c(=O)[nH]c3ccccc32)CC1,·,·,·,-16,·,0
O=C(Nc1ccccc1)OCC(CN1CCCCC1)OC(=O)Nc1ccccc1 (stereo not given),22,5,-6,-80,3%,-89*
SMILES,D1 antag,D1 agonist,D1 potentiator,D3 ag,ERG-DNA inh,D3 antag
COc1ccccc1CN1CCCC(N2CCN(c3ccccc3OC)CC2)C1 (stereo not given),-50*,6,-8,-16,1%,-10
Cn1cnc([N+](=O)[O-])c1S(=O)(=O)c1ccc(Cl)cc1,-13,10,-8,-25,0%,-68*
Cc1cccc(NC(=O)Cn2cc(C(=O)C3CCCCC3)c3ccccc32)c1,-30*,14,-7,2,1%,·
CN(C)CCOC(c1ccccc1)c1ccccc1 (tested in a mixture with another compound),-30,5,-5,-77,-24%,-67*
Cc1ccc2nc3n(c2c1)CCCN3,6,1,-3,0,20%,-59*
CCOc1ccc(NC(=O)C2=NN(c3ccccc3)C(=O)CC2)cc1S(=O)(=O)N1CCCCC1,-35*,5,-1,4,0%,0
CCOC(=O)c1c(CN2CCCCC2)n(C)c2cc(Br)c(O)c(CN(C)C)c12,-22,1,-8,-10,-4%,-68*
Cc1ccc(CN=Cc2[nH]c3ccc(Br)c(Cl)c3c2O)cc1,-3,10,-6,-26,·,-101*
Cc1ccccc1C(=O)OCC(=O)Nc1cccc(S(=O)(=O)NC2=NCCC2)c1,·,·,·,1,-7%,-5
COc1ccc(NC(=O)COC(=O)Cc2ccsc2)c(OC)c1,·,·,·,1,4%,2
CN(C)CCOC(c1ccccc1)c1ccccc1,-28,6,-1,-71,21%,-52*!
Cc1cc(Oc2ccc(=O)n(C)n2)nc(SCC(N)=O)n1,25,4,-7,5,16%,1
CC(CCc1ccccc1)NC(=O)C1CCCN(C(=O)c2cc3sccc3n2C)C1 (stereo not given),-39*,1,-9,0,-3%,-7
CCOC(=O)Cc1csc(NC(=S)NC(=O)c2ccccc2Br)n1,-27,61*,-4,-2,-2%,-19
CCC(=O)Nc1ccc2c(c1)nc(CCN1CCC(C)CC1)n2C,13,1,-7,-14,4%,-20
COC(=O)c1sc(NC(=O)c2c(OC)cccc2OC)c(C#N)c1C,-15,3,-2,0,10%,-4
Cc1ccc(NS(=O)(=O)c2ccc(-n3cccn3)cc2)c(C)c1,-19,11,4,6,1%,-13
O=C(CN1CCN(C(=O)CCC(=O)N2CCC(c3ccccc3)=N2)CC1)Nc1cccc(F)c1,·,·,·,2,·,-15

# Assay outcomes as filed in PubChem.
